Source: ChEMBL document CHEMBL5724796, “Tm Shift (DSF) assay results for EUbOPEN Chemogenomics Library” (2024)

Columns and labels:
Conditions in all cases: Compound concentration 20.0 uM
[1] = target: Tyrosine-protein kinase ABL1 (Homo sapiens) (UniProt P00519)
[2] = target: Bromodomain-containing protein 4 (Homo sapiens) (UniProt O60885)
[3] = target: Cyclin-dependent kinase 2 (Homo sapiens) (UniProt P24941)
[4] = target: Casein kinase I isoform delta (Homo sapiens) (UniProt P48730)
[5] = target: Glycogen synthase kinase-3 beta (Homo sapiens) (UniProt P49841)
[6] = target: Mitogen-activated protein kinase 1 (Homo sapiens) (UniProt P28482)
[7] = target: T1, Aurora kinase A (Homo sapiens) (UniProt O14965)
T1 sequence (whole entry): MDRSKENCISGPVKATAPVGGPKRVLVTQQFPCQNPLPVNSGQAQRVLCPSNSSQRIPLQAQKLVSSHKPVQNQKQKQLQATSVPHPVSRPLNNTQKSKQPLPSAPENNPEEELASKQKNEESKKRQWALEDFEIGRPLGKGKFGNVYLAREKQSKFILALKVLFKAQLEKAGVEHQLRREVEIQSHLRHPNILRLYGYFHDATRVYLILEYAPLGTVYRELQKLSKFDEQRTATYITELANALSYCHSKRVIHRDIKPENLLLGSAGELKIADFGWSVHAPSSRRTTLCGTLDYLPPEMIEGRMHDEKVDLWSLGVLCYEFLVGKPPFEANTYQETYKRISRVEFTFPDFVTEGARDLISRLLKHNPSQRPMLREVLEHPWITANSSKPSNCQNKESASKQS

[8] = target: T2, Transcription intermediary factor 1-alpha (Homo sapiens) (UniProt O15164)
T2 sequence (whole entry): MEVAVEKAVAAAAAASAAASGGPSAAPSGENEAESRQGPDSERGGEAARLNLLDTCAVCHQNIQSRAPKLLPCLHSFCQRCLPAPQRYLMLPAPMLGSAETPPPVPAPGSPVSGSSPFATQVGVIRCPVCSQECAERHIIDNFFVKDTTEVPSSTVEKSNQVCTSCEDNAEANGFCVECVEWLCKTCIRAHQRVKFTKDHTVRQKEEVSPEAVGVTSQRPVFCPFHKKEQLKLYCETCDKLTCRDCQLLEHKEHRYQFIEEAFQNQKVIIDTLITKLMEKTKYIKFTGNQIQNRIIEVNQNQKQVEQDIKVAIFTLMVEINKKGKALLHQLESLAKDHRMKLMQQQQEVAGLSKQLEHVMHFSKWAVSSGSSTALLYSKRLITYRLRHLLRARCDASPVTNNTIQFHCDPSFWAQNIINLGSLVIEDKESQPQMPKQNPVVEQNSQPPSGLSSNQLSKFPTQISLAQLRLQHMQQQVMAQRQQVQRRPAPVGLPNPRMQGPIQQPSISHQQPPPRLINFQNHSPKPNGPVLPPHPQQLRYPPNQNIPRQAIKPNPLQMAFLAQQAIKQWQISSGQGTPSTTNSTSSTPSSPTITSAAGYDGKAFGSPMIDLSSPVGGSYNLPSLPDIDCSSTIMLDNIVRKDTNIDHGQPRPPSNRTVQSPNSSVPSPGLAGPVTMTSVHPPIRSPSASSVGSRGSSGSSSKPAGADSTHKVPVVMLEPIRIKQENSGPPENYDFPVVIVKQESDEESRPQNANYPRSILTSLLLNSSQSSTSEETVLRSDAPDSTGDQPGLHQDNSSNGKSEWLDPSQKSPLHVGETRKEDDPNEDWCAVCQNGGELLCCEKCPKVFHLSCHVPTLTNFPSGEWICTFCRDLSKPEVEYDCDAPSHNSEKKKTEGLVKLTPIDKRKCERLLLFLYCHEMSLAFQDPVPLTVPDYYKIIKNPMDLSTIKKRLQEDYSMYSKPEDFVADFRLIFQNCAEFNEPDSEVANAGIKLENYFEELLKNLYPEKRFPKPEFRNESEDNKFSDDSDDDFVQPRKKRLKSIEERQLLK

Chain of Mitogen-activated protein kinase 1 (Homo sapiens) (P28482 whole entry): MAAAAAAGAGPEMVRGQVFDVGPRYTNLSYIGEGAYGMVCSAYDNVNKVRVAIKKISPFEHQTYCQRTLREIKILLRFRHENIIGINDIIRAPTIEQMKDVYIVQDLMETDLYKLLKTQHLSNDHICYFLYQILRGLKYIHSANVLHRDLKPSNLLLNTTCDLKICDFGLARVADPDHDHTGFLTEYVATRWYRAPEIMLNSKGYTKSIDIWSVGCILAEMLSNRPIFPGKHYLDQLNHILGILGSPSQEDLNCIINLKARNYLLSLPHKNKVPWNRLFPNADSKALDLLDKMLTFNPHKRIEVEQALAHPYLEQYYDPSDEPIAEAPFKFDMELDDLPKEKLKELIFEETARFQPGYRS
Chain of Tyrosine-protein kinase ABL1 (Homo sapiens) (P00519 whole entry): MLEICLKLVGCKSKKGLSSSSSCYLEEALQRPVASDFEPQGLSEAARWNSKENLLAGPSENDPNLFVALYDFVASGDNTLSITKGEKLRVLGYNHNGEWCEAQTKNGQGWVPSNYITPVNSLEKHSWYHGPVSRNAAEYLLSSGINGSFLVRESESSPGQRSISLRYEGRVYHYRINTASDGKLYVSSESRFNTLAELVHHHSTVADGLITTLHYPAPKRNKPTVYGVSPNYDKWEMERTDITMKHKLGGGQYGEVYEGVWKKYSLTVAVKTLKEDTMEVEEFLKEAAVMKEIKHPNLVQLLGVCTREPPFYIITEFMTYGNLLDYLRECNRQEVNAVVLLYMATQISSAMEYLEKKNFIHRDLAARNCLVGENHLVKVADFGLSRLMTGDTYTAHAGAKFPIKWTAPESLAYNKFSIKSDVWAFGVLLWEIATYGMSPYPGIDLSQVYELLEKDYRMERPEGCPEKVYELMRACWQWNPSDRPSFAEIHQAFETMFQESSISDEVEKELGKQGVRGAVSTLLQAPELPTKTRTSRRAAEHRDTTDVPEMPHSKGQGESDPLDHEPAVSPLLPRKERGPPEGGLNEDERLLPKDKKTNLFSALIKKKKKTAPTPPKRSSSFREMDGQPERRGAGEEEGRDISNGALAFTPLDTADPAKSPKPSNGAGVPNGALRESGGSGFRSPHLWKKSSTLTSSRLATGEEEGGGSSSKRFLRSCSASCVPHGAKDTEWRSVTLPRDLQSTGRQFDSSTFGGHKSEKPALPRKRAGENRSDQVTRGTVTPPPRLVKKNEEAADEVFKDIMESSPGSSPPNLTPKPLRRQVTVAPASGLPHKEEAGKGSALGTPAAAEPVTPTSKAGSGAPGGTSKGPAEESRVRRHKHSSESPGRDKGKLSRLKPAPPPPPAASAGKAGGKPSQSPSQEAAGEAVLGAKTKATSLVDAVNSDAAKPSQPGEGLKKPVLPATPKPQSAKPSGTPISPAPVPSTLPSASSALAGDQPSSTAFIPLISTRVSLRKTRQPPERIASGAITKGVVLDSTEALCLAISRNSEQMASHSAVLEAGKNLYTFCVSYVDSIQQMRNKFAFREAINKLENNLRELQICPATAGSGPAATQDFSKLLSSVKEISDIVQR
Chain of Casein kinase I isoform delta (Homo sapiens) (P48730 whole entry, looked up, canonical isoform): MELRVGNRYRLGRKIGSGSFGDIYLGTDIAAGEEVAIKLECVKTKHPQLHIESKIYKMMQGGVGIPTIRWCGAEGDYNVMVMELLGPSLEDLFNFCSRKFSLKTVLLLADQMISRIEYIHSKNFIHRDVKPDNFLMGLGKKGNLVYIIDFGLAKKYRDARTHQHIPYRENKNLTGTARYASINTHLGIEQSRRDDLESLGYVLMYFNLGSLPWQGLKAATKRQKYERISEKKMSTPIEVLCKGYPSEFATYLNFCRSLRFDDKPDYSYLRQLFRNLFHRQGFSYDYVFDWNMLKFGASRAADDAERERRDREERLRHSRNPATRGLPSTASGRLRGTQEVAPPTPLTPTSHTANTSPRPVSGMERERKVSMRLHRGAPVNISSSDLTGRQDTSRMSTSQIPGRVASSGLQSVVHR
Chain of Glycogen synthase kinase-3 beta (Homo sapiens) (P49841 whole entry, looked up): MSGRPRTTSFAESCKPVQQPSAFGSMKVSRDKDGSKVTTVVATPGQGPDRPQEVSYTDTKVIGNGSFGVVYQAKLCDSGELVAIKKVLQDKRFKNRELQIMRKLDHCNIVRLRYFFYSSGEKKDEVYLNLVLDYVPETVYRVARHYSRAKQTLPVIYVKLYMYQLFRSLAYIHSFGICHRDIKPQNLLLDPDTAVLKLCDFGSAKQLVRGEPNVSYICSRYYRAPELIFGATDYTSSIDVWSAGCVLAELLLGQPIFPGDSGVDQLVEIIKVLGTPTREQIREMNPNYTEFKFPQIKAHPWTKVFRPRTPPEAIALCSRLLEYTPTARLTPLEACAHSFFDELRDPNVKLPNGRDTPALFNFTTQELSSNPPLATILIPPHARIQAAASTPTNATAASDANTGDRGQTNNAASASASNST

| SMILES | ΔTm [1] | ΔTm [2] | ΔTm [3] | ΔTm [4] | ΔTm [5] | ΔTm [6] | ΔTm [7] | ΔTm [8] | ΔTm ([5]; Protein concentration 2.0 uM) |
| --- | --- | --- | --- | --- | --- | --- | --- | --- | --- |
| CN(Cc1cccc(-c2ccncc2)c1)C(=O)Oc1ccc(-c2ccc(C(N)=O)cc2)cc1 | 0.52 °C | 0.54 °C | 0.45 °C | -0.05 °C | 0.86 °C | 0.04 °C | -1.82 °C | 0.18 °C |  |
| O=C(NCCCCc1ccccc1)n1c(=O)oc2cc(-c3ccc(F)cc3)ccc21 | 0.52 °C | -2.75 °C | 0.86 °C | -0.19 °C | 0.3 °C | 0.07 °C | -1.29 °C | 0.81 °C |  |
| COC(=O)C[C@@H]1N=C(c2ccc(Cl)cc2)c2c(sc(C)c2C)-n2c(C)nnc21 | -0.09 °C | 12.3 °C | -0.41 °C | 0.16 °C | -0.01 °C | -0.21 °C | -1.3 °C | -0.91 °C |  |
| CCS(=O)(=O)N1CCC([C@@H](C)n2c(C)c(C(=O)NCc3c(OC)cc(C)[nH]c3=O)c3ccccc32)CC1 | 0.06 °C | -2.35 °C | 0.2 °C | 0.01 °C | -0.39 °C | -0.34 °C | -0.26 °C | -1 °C |  |
| N#Cc1ccc([C@H]2CCCC[C@H]2O)cc1C(F)(F)F | 0.55 °C | -1.51 °C | 0.11 °C | 0.3 °C | -0.43 °C | -0.24 °C | -1.09 °C | -1.04 °C |  |
| CC(C)n1nc(-c2cc3cc(O)ccc3[nH]2)c2c(N)ncnc21 |  | 2.33 °C | 2.02 °C | 5.15 °C |  | 0.14 °C | 3.86 °C | -0.37 °C | 2 °C |
| O=[N+]([O-])c1cc(O)c(O)c([N+](=O)[O-])c1 | 0.3 °C | 2.94 °C | 1.19 °C | -0.22 °C | -0.11 °C | 0.24 °C | 0.17 °C | 3.59 °C |  |
| Fc1ccc(C(OCCN2CCN(CCCc3ccccc3)CC2)c2ccc(F)cc2)cc1 | 0.53 °C | -4.03 °C | -0.37 °C | -0.45 °C | -0.66 °C | 0.05 °C | -2.65 °C | -0.53 °C |  |
| O=C(O)C1=CCCN(CCOC(c2ccc(C(F)(F)F)cc2)c2ccc(C(F)(F)F)cc2)C1 | 0.71 °C | -3.83 °C | -0.13 °C | -0.26 °C | -0.54 °C | 0.12 °C | -2.7 °C | 0.08 °C |  |
| C=CCO/N=C1\c2ccccc2-c2nc(C#N)c(C#N)nc21 | 0.13 °C | -2.12 °C | 0.55 °C | -1.63 °C | 0.17 °C | -0.02 °C | -2.47 °C | 0.9 °C |  |
| CC(=O)Nc1ccc(OC[C@](C)(O)C(=O)Nc2ccc([N+](=O)[O-])c(C(F)(F)F)c2)cc1 | 0.78 °C | -0.77 °C | 0.35 °C | 0.23 °C | 0.71 °C | -0.26 °C | -0.03 °C | 0.02 °C |  |
| C[C@]12O[C@H](C[C@]1(O)CO)n1c3ccccc3c3c4c(c5c6ccccc6n2c5c31)CNC4=O |  | -1.2 °C | 9.18 °C | 2.18 °C | 4.78 °C | 0.35 °C | 8.79 °C | -0.11 °C |  |
| O=C(N1CCCC[C@H]1Cc1ccccc1)n1cc(-c2ccc(-c3ccccc3)cc2)nn1 | 0.09 °C | 5.42 °C | 0.51 °C | -0.09 °C | -2.39 °C | -0.72 °C | -1.72 °C | 1.36 °C |  |
| C=Cc1cc(C(=O)Nc2ccc(C(=N)N)cc2)c(-c2ccc(C(=O)NCC3CC3)nc2C(=O)O)cc1OC | 0.26 °C | -1.29 °C | 0.57 °C | 0.02 °C | -0.41 °C | 0.21 °C | -1.17 °C | 0.42 °C |  |
| COc1cc(C)[nH]c(=O)c1CNC(=O)c1c(C)n([C@H](C)C2CCOCC2)c2ccccc12 | 0.28 °C | -1.94 °C | 0.11 °C | 0.07 °C | -0.59 °C | -0.18 °C | -0.23 °C | -0.56 °C |  |
| O=C(N1CCCC[C@@H]1Cc1ccccc1)n1cc(-c2ccc(-c3ccccc3)cc2)nn1 | 0.24 °C | -2.3 °C | 0.21 °C | -1.21 °C | -0.59 °C | -0.45 °C | -2.78 °C | 2.73 °C |  |
| N#Cc1ccc(N2N=C3c4ccc(C(=O)O)cc4CC[C@@H]3[C@@H]2C2CCCC2)cc1Cl | -2.47 °C | 0 °C | -2.04 °C | -4.9 °C | 0 °C | -9.49 °C | 0.42 °C | 1.43 °C |  |
| Nc1cccc(CNC(=O)c2ccc(Oc3ccc(OCc4cccc(F)c4)cc3)nc2)c1 | 1.07 °C | -0.91 °C | 0.38 °C | -0.56 °C | 1.13 °C | -0.86 °C | -1.57 °C | 0.24 °C |  |
| Cc1ccc(N2C(=O)/C(=C/C=C/c3ccco3)C(=O)NC2=S)cc1Cl | 0.75 °C | -2.47 °C | -0.73 °C | 0.31 °C | -1.52 °C | -1.33 °C | -0.68 °C | -2.21 °C |  |
| Cc1sc2c(c1C)C(c1ccc(Cl)cc1)=N[C@@H](CC(=O)OC(C)(C)C)c1nnc(C)n1-2 | 0.27 °C |  | 0 °C | 0.21 °C | -0.11 °C | -0.24 °C | -0.4 °C | -1.48 °C |  |
| C(=C\c1ccccc1)/CN1CCN(CCOC(c2ccccc2)c2ccccc2)CC1 | 0.28 °C | -3.78 °C | -0.38 °C | -0.31 °C | -0.82 °C | 0.07 °C | -2.65 °C | -2.32 °C |  |
| CNC(=O)c1cc(C(=O)NC2CC2)cn(Cc2ccccc2)c1=O | 0.09 °C | -0.92 °C | 0.1 °C | -0.13 °C | -0.62 °C | 0.15 °C | -2.45 °C | 0.41 °C |  |
